# Measured values reported in PubChem BioAssay (NCI).
# This is part of a sample that, as a whole, favours compounds with a hit. Of some 83,000 tested, about 20% had one in any assay.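 Each cell line was grown in a 96-well plate and treated with one concentration of compound for 48 hours. Values below 10 were considered active.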 A number with no mark means an inactive call. The source made the active and inactive calls.
# Legend:
# Test in all cases: NCI-60 one-dose screen, 48 h (100 = growth as untreated, 0 = no growth, -100 = all killed)
# Settings in all cases: 10 µM unless noted
# [1] = system: SK-MEL-2 melanoma
# [2] = system: EKVX NSCLC
# [3] = system: SN12C renal
# [4] = system: UO-31 renal
# [5] = system: TK-10 renal
# [6] = system: ACHN renal
# [7] = system: CAKI-1 renal
# [8] = system: A498 renal
# [9] = system: CCRF-CEM leukemia
# [10] = system: MOLT-4 leukemia
Structure (SMILES),growth [1],growth [2],growth [3],growth [4],growth [5],growth [6],growth [7],growth [8],growth [9],growth [10]
COc1ccc(-c2nn(-c3ccccc3)cc2/C=C2/SC(=S)N(C)C2=O)cc1,108%,74.4%,34.2%,16%,27.7%,-0.446% (active),38.5%,96.9%,49.6%,81.3%
CC1=C(Nc2ccc(N3CCN(C)CC3)cc2)C(=O)c2cncnc2C1=O,109%,98.3%,98.5%,86.2%,142%,6.25% (active),87.9%,113%,5.93% (active),-11.9% (active)
S=C(Nc1ccc(-c2nc(N3CCOCC3)c3cccn3n2)cc1)Nc1cccnc1,43.5%,46.7%,28.8%,15.1%,21.4%,37.3%,60.6%,-13.3% (active),22.1%,36.8%
O=S(=O)(NCCCNc1nccc(-c2c(-c3ccc(F)c(O)c3)nc3occn23)n1)c1ccccc1,31.9%,101%,79.1%,75%,122%,70.1%,96.5%,101%,79.1%,78.2%
CCCCNC(=O)Oc1ccc(/C(=C(/CC)Cc2ccccc2)c2ccc(OCCN3CCCCCC3)cc2)cc1,84.9%,59.2%,25.8%,35.2%,92.4%,66.4%,72.1%,72%,5.36% (active),2.34% (active)
O=C(CSc1nnc2n1S(=O)(=O)c1ccccc1N2c1ccccc1)Nc1nc2ccc(F)cc2s1,56.8%,103%,118%,-15.4% (active),125%,91.3%,85.3%,122%,127%,86.8%
CCCCCCNC(=O)Oc1ccc(/C(=C(/C)Cc2ccc(OC)cc2)c2ccc(OCCCN(C)C)cc2)cc1,26.9%,83%,45.8%,0.897% (active),51.3%,37%,44.5%,97.3%,-2.26% (active),-12.3% (active)
COc1ccc2nc3ccc(OC)cc3c(SCCCN)c2c1,110%,87.1%,67.9%,53.3%,114%,43.7%,74.1%,83.2%,10.5%,-5.22% (active)
C=C1C(=O)O[C@H]2[C@H]1CC/C(COC(=O)CCSCCC(=O)OC/C1=C/CC[C@@]3(C)O[C@H]3[C@H]3OC(=O)C(=C)[C@@H]3CC1)=C\CC[C@@]1(C)O[C@@H]21,23.8%,12%,0.113% (active),-49.4% (active),-3.89% (active),-12% (active),4.51% (active),69.8%,-24.8% (active),-25.7% (active)
CCOC(=O)c1c(C)nc2c(c1N)CC(=O)N2Cc1cc(F)cc(Cl)c1,118%,85.3%,93.2%,84.6%,92.1%,88.2%,75.8%,76.7%,95.2%,95.9%
CN(CCOc1ccc(C#N)cc1)CCOc1ccc(C#N)cc1,66.9%,80.3%,81.6%,63%,94.3%,83.6%,99.7%,12.7%,-84.4% (active),94.4%
N#Cc1nn(-c2cc(=O)[nH]c3ccc(Cl)cc23)c(N)c1C#N,116%,94%,104%,75.8%,105%,92.7%,101%,116%,-15.8% (active),-3.91% (active)
COc1ccc2c(c1)c(-c1noc(C(=O)c3cn(C)c4ccc(Br)cc34)n1)cn2C,93.9%,114%,100%,76.1%,103%,103%,94.2%,121%,99.8%,82.7%
CCCCCCC1(C)NCCO1 (stereo not given),109%,112%,103%,83.7%,111%,103%,92.9%,96.1%,90.2%,104%
COc1ccc(C(=O)Nc2ncc(Cc3ccc(F)cc3)s2)cc1,30.7%,38.4%,25.1%,39.8%,63.7%,28.3%,22.3%,-12.4% (active),12.3%,14.8%
Cc1ccc(C(C(N)=O)C(C(N)=O)c2ccccc2)cc1 (stereo not given),105%,113%,112%,108%,101%,115%,101%,116%,93.4%,100%
CC12CCC3c4ccccc4CCC3(CO1)C2 (stereo not given),109%,107%,98.3%,117%,110%,98.4%,101%,78.9%,86.9%,89.3%
Cc1ccc2c3c(c(=O)[nH]c2c1)C1(C(C#N)=C(N)O3)c2cc(Br)ccc2-c2ccc(Br)cc21,32.6%,-32.9% (active),-32.3% (active),-62.3% (active),-36.2% (active),-15.8% (active),-64.3% (active),-18.8% (active),32.6%,21.3%
CCCCC(=O)Nc1ncc(Cc2ccc(Cl)cc2)s1,90.4%,72.2%,74.6%,58.2%,84.8%,81.8%,42.3%,70.6%,76.4%,66.2%
O=C(O)CCCN1C(=O)/C(=C/C(Cl)=C/c2ccccc2)SC1=S,59.3%,40.2%,-6.97% (active),-46% (active),30.3%,-93.1% (active),24.2%,87.5%,2.55% (active),9.65% (active)
O=C(Nc1nn(-c2ccc(Cl)cc2Cl)nc1-c1ccccc1)c1ccccc1,106%,113%,98.9%,67.6%,117%,94.8%,85.1%,116%,95.9%,83.5%
CCn1cc(C(=O)N/N=C/c2cccs2)c(=O)c2cc(F)c(N3CCNC(C)C3)c(F)c21 (stereo not given),103%,34.1%,70%,66.8%,83.9%,87.2%,46.5%,104%,67.2%,75.1%
CN1CCN(c2ccc(NC(=O)c3cncnc3Nc3ccc(OCc4ccccn4)c(Cl)c3)cc2)CC1,21.6%,85.6%,59.2%,-72.1% (active),92.4%,51.8%,64.2%,67.2%,11.2%,8.56% (active)
Brc1ccc2[nH]cc(-c3nonc3-c3c[nH]c4ccccc34)c2c1,54%,28.4%,57.1%,30.4%,41.7%,34.2%,25.3%,43%,38.8%,27%
O=[N+]([O-])/C(=C/C=C/c1ccccc1)c1ccccc1,86.5%,92.7%,66.5%,-44.4% (active),91.1%,10.6%,51.2%,50.4%,36.5%,34.4%
COc1ccc(C2=Nc3c/c(=C\c4c(O)[nH]c5ccc(Cl)cc45)ccc3=N2)cc1,20.1%,56.6%,73.4%,59%,82.5%,70.1%,51.3%,25.9%,8.54% (active),19.9%
C#COc1cccc(Nc2ncnc3ncc(NC(=O)CCl)cc23)c1,24.5% [6.25 µM],57.1% [6.25 µM],3.98% [6.25 µM] (active),-68.1% [6.25 µM] (active),-24.2% [6.25 µM] (active),7.63% [6.25 µM] (active),36.4% [6.25 µM],61.8% [6.25 µM],23.2% [6.25 µM],50.4% [6.25 µM]
